# Experimental data reported in the supplement of paper PMC12282887.
# ± gives the standard deviation of the averaged measurements.
# Key:
# Assay in all cases: promoter activity interaction Z-score (Lux/OD deviation from empty-vector control); higher = stronger promoter induction by the compound
# [1] = tested on: E. coli BW25113 acrABp lux reporter
# How it was run: (§1)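 Reporter strains of E. coli BW25113 grew at 37°C in 40 µl LB Lennox in 384-well plates. Readings of OD600 and luminescence were taken every 30 min over 12 h, integrated over 0–8 h (wild type) or 1–9 h (deletion strains), and wells below 10% of the median growth value were excluded. Scores are Z-transformed residuals of growth-normalised luminescence from a fit against a control.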
# [2] = tested on: E. coli BW25113 micFp lux reporter
# How it was run: as §1
# [3] = tested on: E. coli BW25113 ompFp lux reporter
# How it was run: as §1
# [4] = tested on: E. coli BW25113 robp lux reporter
# How it was run: as §1
# [5] = tested on: E. coli BW25113 soxSp lux reporter
# How it was run: as §1
# [6] = tested on: E. coli BW25113 tolCp lux reporter
# How it was run: as §1
# [7] = 0.02 µg/ml, genetic background: wild type
# [8] = 0.02 µg/ml, genetic background: ΔmarA
# [9] = 0.02 µg/ml, genetic background: Δrob
# [10] = 0.02 µg/ml, genetic background: ΔsoxS
# [11] = 0.04 µg/ml, genetic background: wild type
# [12] = 0.04 µg/ml, genetic background: ΔmarA
# [13] = 0.04 µg/ml, genetic background: Δrob
# [14] = 0.04 µg/ml, genetic background: ΔsoxS
# [15] = 0.079 µg/ml, genetic background: wild type
# [16] = 0.079 µg/ml, genetic background: ΔmarA
# [17] = 0.079 µg/ml, genetic background: Δrob
# [18] = 0.079 µg/ml, genetic background: ΔsoxS
# [19] = 0.16 µg/ml, genetic background: wild type
# [20] = 0.16 µg/ml, genetic background: ΔmarA
# [21] = 0.16 µg/ml, genetic background: Δrob
# [22] = 0.16 µg/ml, genetic background: ΔsoxS
smiles,measurement,setting,value
C[C@@H](O)[C@H]1C(=O)N2C(C(=O)O)=C(SCCNC=N)C[C@H]12 [Imipenem],promoter activity interaction Z-score,[1]; [7],0.313 ± 0.12
same,promoter activity interaction Z-score,[1]; [8],1.28 ± 1.8
same,promoter activity interaction Z-score,[1]; [9],0.353 ± 0.18
same,promoter activity interaction Z-score,[1]; [10],0.0665 ± 0.11
same,promoter activity interaction Z-score,[1]; [11],0.296 ± 0.28
same,promoter activity interaction Z-score,[1]; [12],0.881 ± 0.37
same,promoter activity interaction Z-score,[1]; [13],0.492 ± 0.11
same,promoter activity interaction Z-score,[1]; [14],-0.0993 ± 0.31
same,promoter activity interaction Z-score,[1]; [15],0.282 ± 0.4
same,promoter activity interaction Z-score,[1]; [16],-0.701 ± 0.22
same,promoter activity interaction Z-score,[1]; [17],0.209 ± 0.086
same,promoter activity interaction Z-score,[1]; [18],0.325 ± 0.52
same,promoter activity interaction Z-score,[1]; [19],0.0724 ± 0.69
same,promoter activity interaction Z-score,[1]; [20],-0.226 ± 0.46
same,promoter activity interaction Z-score,[1]; [21],0.107 ± 0.094
same,promoter activity interaction Z-score,[1]; [22],0.865 ± 0.24
same,promoter activity interaction Z-score,[2]; [7],-0.142 ± 0.16
same,promoter activity interaction Z-score,[2]; [8],0.0296 ± 0.051
same,promoter activity interaction Z-score,[2]; [9],-0.0038 ± 0.09
same,promoter activity interaction Z-score,[2]; [10],-0.119 ± 0.17
same,promoter activity interaction Z-score,[2]; [11],0.0424 ± 0.3
same,promoter activity interaction Z-score,[2]; [12],0.0155 ± 0.0044
same,promoter activity interaction Z-score,[2]; [13],0.104 ± 0.069
same,promoter activity interaction Z-score,[2]; [14],-0.24 ± 0.14
same,promoter activity interaction Z-score,[2]; [15],-0.145 ± 0.082
same,promoter activity interaction Z-score,[2]; [16],-0.07 ± 0.02
same,promoter activity interaction Z-score,[2]; [17],-0.0557 ± 0.0065
same,promoter activity interaction Z-score,[2]; [18],0.206 ± 0.3
same,promoter activity interaction Z-score,[2]; [19],-0.0706 ± 0.42
same,promoter activity interaction Z-score,[2]; [20],-0.131 ± 0.072
same,promoter activity interaction Z-score,[2]; [21],-0.0161 ± 0.083
same,promoter activity interaction Z-score,[2]; [22],0.512 ± 0.49
same,promoter activity interaction Z-score,[3]; [7],0.592 ± 0.022
same,promoter activity interaction Z-score,[3]; [8],0.885 ± 0.097
same,promoter activity interaction Z-score,[3]; [9],0.602 ± 0.084
same,promoter activity interaction Z-score,[3]; [10],0.271 ± 0.35
same,promoter activity interaction Z-score,[3]; [11],0.679 ± 0.22
same,promoter activity interaction Z-score,[3]; [12],0.662 ± 0.21
same,promoter activity interaction Z-score,[3]; [13],0.743 ± 0.19
same,promoter activity interaction Z-score,[3]; [14],0.276 ± 0.85
same,promoter activity interaction Z-score,[3]; [15],0.372 ± 0.28
same,promoter activity interaction Z-score,[3]; [16],0.257 ± 0.3
same,promoter activity interaction Z-score,[3]; [17],0.789 ± 0.66
same,promoter activity interaction Z-score,[3]; [18],0.142 ± 0.038
same,promoter activity interaction Z-score,[3]; [19],0.851 ± 0.33
same,promoter activity interaction Z-score,[3]; [20],1.19 ± 0.16
same,promoter activity interaction Z-score,[3]; [21],1.34 ± 0.058
same,promoter activity interaction Z-score,[3]; [22],1.39 ± 0.5
same,promoter activity interaction Z-score,[4]; [7],0.863 ± 0.1
same,promoter activity interaction Z-score,[4]; [8],1.42 ± 0.61
same,promoter activity interaction Z-score,[4]; [9],1.13 ± 0.1
same,promoter activity interaction Z-score,[4]; [10],0.38 ± 1.6
same,promoter activity interaction Z-score,[4]; [11],1.42 ± 0.9
same,promoter activity interaction Z-score,[4]; [12],0.964 ± 0.54
same,promoter activity interaction Z-score,[4]; [13],0.862 ± 0.23
same,promoter activity interaction Z-score,[4]; [14],-0.648 ± 0.39
same,promoter activity interaction Z-score,[4]; [15],0.399 ± 0.46
same,promoter activity interaction Z-score,[4]; [16],-0.467 ± 0.12
same,promoter activity interaction Z-score,[4]; [17],-0.0634 ± 0.12
same,promoter activity interaction Z-score,[4]; [18],0.149 ± 0.0074
same,promoter activity interaction Z-score,[4]; [19],0.582 ± 0.12
same,promoter activity interaction Z-score,[4]; [20],-0.0297 ± 0.2
same,promoter activity interaction Z-score,[4]; [21],0.845 ± 0.3
same,promoter activity interaction Z-score,[4]; [22],0.155 ± 0.23
same,promoter activity interaction Z-score,[5]; [7],0.0906 ± 0.0094
same,promoter activity interaction Z-score,[5]; [8],-0.0591 ± 0.084
same,promoter activity interaction Z-score,[5]; [9],0.0225 ± 0.12
same,promoter activity interaction Z-score,[5]; [10],-0.179 ± 0.12
same,promoter activity interaction Z-score,[5]; [11],0.124 ± 0.076
same,promoter activity interaction Z-score,[5]; [12],0.161 ± 0.03
same,promoter activity interaction Z-score,[5]; [13],0.187 ± 0.23
same,promoter activity interaction Z-score,[5]; [14],-0.163 ± 0.26
same,promoter activity interaction Z-score,[5]; [15],0.146 ± 0.15
same,promoter activity interaction Z-score,[5]; [16],-0.0799 ± 0.11
same,promoter activity interaction Z-score,[5]; [17],-0.00226 ± 0.029
same,promoter activity interaction Z-score,[5]; [18],0.121 ± 0.18
same,promoter activity interaction Z-score,[5]; [19],0.0824 ± 0.27
same,promoter activity interaction Z-score,[5]; [20],-0.0185 ± 0.033
same,promoter activity interaction Z-score,[5]; [21],-0.0171 ± 0.17
same,promoter activity interaction Z-score,[5]; [22],0.177 ± 0.52
same,promoter activity interaction Z-score,[6]; [7],0.541 ± 0.2
same,promoter activity interaction Z-score,[6]; [8],0.817 ± 0.21
same,promoter activity interaction Z-score,[6]; [9],-0.144 ± 0.41
same,promoter activity interaction Z-score,[6]; [10],-0.241 ± 0.51
same,promoter activity interaction Z-score,[6]; [11],0.146 ± 1.3
same,promoter activity interaction Z-score,[6]; [12],0.917 ± 0.58
same,promoter activity interaction Z-score,[6]; [13],1.47 ± 0.4
same,promoter activity interaction Z-score,[6]; [14],-1.38 ± 0.5
same,promoter activity interaction Z-score,[6]; [15],0.00539 ± 0.13
same,promoter activity interaction Z-score,[6]; [16],-0.369 ± 0.35
same,promoter activity interaction Z-score,[6]; [17],0.295 ± 0.094
same,promoter activity interaction Z-score,[6]; [18],-0.148 ± 0.41
same,promoter activity interaction Z-score,[6]; [19],-0.803 ± 0.044
same,promoter activity interaction Z-score,[6]; [20],0.117 ± 0.52
same,promoter activity interaction Z-score,[6]; [21],0.323 ± 0.18
same,promoter activity interaction Z-score,[6]; [22],0.105 ± 0.88
